By AC50 is commonly meant the concentration at which the activity in the assay is half-maximal.

The record followed here is PubChem BioAssay (EPA / NIEHS).

Molecules are shown by their SMILES. “And” between values parts separate entries of the source, which are not always exact repeats. Equal entries are not always repeated. Results filed as inconclusive are left out. A structure can be active in one record and inactive in another. The source made the active and inactive calls. How the source made its calls, unless noted: active means hit-call score of the fitted dose curve at least 0.9, where 1 is the maximum; inactive means score below 0.9.

Assay [1] concerns the target human Retinoid X Receptor beta (RXRb), RXRB (gene 6257) (UniProt P28702). Briefly: ATG_RXRb_TRANS: Attagene TRANS-FACTORIAL HepG2 Assay for human Retinoid X Receptor beta (RXRb) (AID 2283013; active means hit-call score of the fitted dose curve at least 0.9, where 1 is the maximum). Put shortly:
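Readout is reporter transcript induction after 24 h dosing. It is measured by RT-PCR of total RNA followed by fluorescent capillary electrophoresis. HepG2 liver cells carry transfected multiple reporter units driven by an exogenous RXRb-Gal4 fusion; activity is relative to DMSO.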

Assay [2] concerns the target human Thyroid Receptor alpha (THRa1), THRA (gene 7067) (UniProt P10827). As to the kind of experiment: ATG_THRa1_TRANS: Attagene TRANS-FACTORIAL HepG2 Assay for human Thyroid Receptor alpha (THRa1) (AID 2283014; active means hit-call score of the fitted dose curve at least 0.9, where 1 is the maximum). An outline of the steps:
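Measured here is mRNA from a GAL4-UAS reporter in transfected HepG2 cells carrying a Gal4-fused receptor, 24 h post-dose. DMSO served as negative control and baseline.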

Read-out in assay [3]: E-selectin (Homo sapiens) (UniProt P16581)
As to the kind of experiment: BSK_3C_Eselectin: BioMAP Diversity Plus: 3C Assay for Eselectin Biomarker Activity (AID 2283015).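 On outcome: cell surface E-selectin protein quantified by ELISA 24 h after dosing.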 Conditions: primary human endothelial cells (HUVEC); actives raise or lower the signal. An outline of the steps:
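Endpoint derived by bidirectional fitting against DMSO vehicle; signal is ELISA-detected E-selectin from primary HUVEC at 24 h post-dosing, with parallel SRB staining (0.1% SRB, 560 nm) flagging cytotoxicity.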

Read-out in assay [4]: Interleukin-1 alpha (IL1a), IL1A (gene 3552)
Briefly: BSK_BE3C_IL1a: BioMAP Diversity Plus: BE3C Assay for Interleukin-1 alpha (IL1a) Biomarker Activity (AID 2283016). Conditions: primary human bronchial epithelial cells; actives raise or lower the signal. Put shortly:
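IL-1a measured by ELISA after 24 h treatment of human primary bronchial epithelial cells, with gain or loss of signal fitted versus DMSO. Parallel cultures stained with SRB gauge overt cytotoxicity.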

Read-out in assay [5]: Monocyte Chemoattractant Protein-1 (MCP1), CCL2 (gene 6347)
As to the kind of experiment: BSK_3C_MCP1: BioMAP Diversity Plus: 3C Assay for Monocyte Chemoattractant Protein-1 (MCP1) Biomarker Activity (AID 2283017). Conditions: primary human endothelial cells (HUVEC); actives raise or lower the signal. An outline of the steps:
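Using human vascular primary endothelium, researchers measured MCP-1 by ELISA 24 h after treatment, with DMSO serving as negative control for bidirectional fitting.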

Read-out in assay [6]: Monocyte Chemoattractant Protein-1 (MCP1), CCL2 (gene 6347)
As to the kind of experiment: BSK_4H_MCP1: BioMAP Diversity Plus: 4H Assay for Monocyte Chemoattractant Protein-1 (MCP1) Biomarker Activity (AID 2283018). Conditions: primary human endothelial cells (HUVEC); actives raise or lower the signal. Put shortly: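 ELISA of MCP-1 (CCL2) 24 h after chemical dosing of HUVEC in the BioMAP 4H system. Gain or loss versus DMSO fitted; parallel SRB staining (560 nm) tracked overt cytotoxicity.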

Read-out in assay [7]: Human Leukocyte Antigen - DR isotype (HLADR), HLA-DRA (gene 3122)
Briefly: BSK_3C_HLADR: BioMAP Diversity Plus: 3C Assay for Human Leukocyte Antigen - DR isotype (HLADR) Biomarker Activity (AID 2283019). Conditions: primary human endothelial cells (HUVEC); actives raise or lower the signal. An outline of the steps: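 Compound added to primary HUVEC cultures, 24 h incubation, then HLA-DR determined by ELISA; endpoint derived by bidirectional fitting relative to DMSO negative control.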

Read-out in assay [8]: Interleukin-8 (IL8), CXCL8 (gene 3576)
Briefly: BSK_3C_IL8: BioMAP Diversity Plus: 3C Assay for Interleukin-8 (IL8) Biomarker Activity (AID 2283020). The following applies: primary human endothelial cells (HUVEC); actives raise or lower the signal. Put shortly: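 IL-8 was measured by ELISA in HUVEC cultures 24 h after chemical dosing, with gain or loss of signal fitted relative to DMSO. Parallel SRB total-protein staining tracked overt cytotoxicity.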

Read-out in assay [9]: Monokine induced gamma interferon (MIG), CXCL9 (gene 4283)
As to the kind of experiment: BSK_3C_MIG: BioMAP Diversity Plus: 3C Assay for Monokine induced gamma interferon (MIG) Biomarker Activity (AID 2283021).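 On AC50: MIG protein level measured by immunoassay in the treated endothelial cultures.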 The following applies: primary human endothelial cells (HUVEC); actives raise or lower the signal. An outline of the steps:
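ELISA measurement of MIG in human umbilical vein endothelial cells 24 h after treatment. Cytotoxicity tracked by SRB staining in parallel cultures; gain or loss of signal fitted relative to DMSO.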

Assay [10] deals with human Vitamin D Receptor (VDR), VDR (gene 7421) (UniProt P11473). Briefly: ATG_VDR_TRANS: Attagene TRANS-FACTORIAL HepG2 Assay for human Vitamin D Receptor (VDR) (AID 2283022; active means hit-call score of the fitted dose curve at least 0.9, where 1 is the maximum). An outline of the steps:
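Multiplexed TRANS reporter in HepG2; 24 h treatment; reporter mRNA by RT-PCR plus capillary electrophoresis; upregulation scored relative to DMSO.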

A short description of assay [11]: BSK_3C_SRB: Viability Assessment in the BioMAP Diversity Plus: 3C Assay (AID 2283023).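 Further: cells read 24 h after compound dosing; fitted both ways against DMSO so a hit may be signal rise or drop.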 The following applies: primary human endothelial cells (HUVEC). Put shortly:
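Overt cytotoxicity is gauged in parallel confluent HUVEC cultures by SRB total-protein staining at the time of biomarker measurement, 24 h after dosing. Gain or loss of signal is fitted versus DMSO.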

Read-out in assay [12]: Matrix Metallopeptidase 1 (MMP1), MMP1 (gene 4312)
As to the kind of experiment: BSK_BE3C_MMP1: BioMAP Diversity Plus: BE3C Assay for Matrix Metallopeptidase 1 (MMP1) Biomarker Activity (AID 2283024). The following applies: primary human bronchial epithelial cells; actives raise or lower the signal. An outline of the steps:
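ELISA measurement of MMP-1 after 24 h compound exposure of primary human bronchial epithelial cells. Changes in either direction fitted relative to DMSO; parallel SRB staining checked overt cytotoxicity.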

Assay [13] in a line: BSK_3C_Vis: BioMAP Diversity Plus: 3C Assay for Morphology Visualization (AID 2283025).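 Further: fitted both ways so gain or loss versus DMSO counts.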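 On AC50: light microscopy image of cell morphology used as background control.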 Conditions: primary human endothelial cells (HUVEC). An outline of the steps: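 Light-microscopy visualization of HUVEC cultures at 24 h post-treatment, with DMSO as baseline for bidirectional fitting.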
Read-out in assay [14]: Pselectin, SELP (gene 6403)
Briefly: BSK_4H_Pselectin: BioMAP Diversity Plus: 4H Assay for Pselectin Biomarker Activity (AID 2283026). Conditions: primary human endothelial cells (HUVEC); actives raise or lower the signal. An outline of the steps:
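ELISA of surface P-selectin on HUVEC, 24 h after dosing, with parallel SRB staining (0.1% after 10% TCA fixation, 560 nm) for overt cytotoxicity. Activity fitted in both directions relative to DMSO.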

Assay [15] in a line: BSK_4H_SRB: Viability Assessment in the BioMAP Diversity Plus: 4H Assay (AID 2283027).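 Further: cells exposed to compound for 24 h before staining.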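 On AC50: curves fitted both ways versus DMSO so AC50 may be loss or gain.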 The following applies: primary human endothelial cells (HUVEC). An outline of the steps: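 HUVEC, 24 h post-dose; 10% TCA fix, 0.1% SRB stain, A560 nm. Total protein = overt cytotoxicity, parallel to biomarker read. Bidirectional fit vs DMSO baseline.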
A short description of assay [16]: BSK_BE3C_SRB: Viability Assessment in the BioMAP Diversity Plus: BE3C Assay (AID 2283028).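 On AC50: fitted both ways so AC50 may mark signal gain or loss versus DMSO.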 Conditions: primary human bronchial epithelial cells. Put shortly:
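SRB total-protein staining (0.1%, after TCA fixation) of chemically dosed human bronchial epithelial primary cells at 24 h; DMSO serves as the negative control for bidirectional curve fitting.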

Read-out in assay [17]: Thrombomodulin, THBD (gene 7056)
As to the kind of experiment: BSK_3C_Thrombomodulin: BioMAP Diversity Plus: 3C Assay for Thrombomodulin Biomarker Activity (AID 2283029). The following applies: primary human endothelial cells (HUVEC); actives raise or lower the signal. Put shortly:
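ELISA measurement of thrombomodulin on HUVEC surface 24 h after chemical dosing; activity fitted in both directions relative to DMSO vehicle.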

Read-out in assay [18]: Urokinase-type plasminogen activator receptor (uPAR), PLAUR (gene 5329)
Briefly: BSK_4H_uPAR: BioMAP Diversity Plus: 4H Assay for Urokinase-type plasminogen activator receptor (uPAR) Biomarker Activity (AID 2283030). Conditions: primary human endothelial cells (HUVEC); actives raise or lower the signal. Put shortly: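 Endpoint derived via bidirectional curve fitting against DMSO baseline; readout was ELISA detection of uPAR on umbilical vein endothelial cells at 24 h post-treatment, with SRB-stained parallel cultures assessing cytotoxicity.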

Read-out in assay [19]: Vascular endothelial growth factor receptor 2 (Homo sapiens) (UniProt P35968)
Briefly: BSK_4H_VEGFRII: BioMAP Diversity Plus: 4H Assay for Vascular endothelial growth factor receptor 2 (VEGFR2) Biomarker Activity (AID 2283031).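 On AC50: cell-surface VEGFR2 protein level quantified by ELISA.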 Conditions: primary human endothelial cells (HUVEC); actives raise or lower the signal. Put shortly: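 In this multiplexed HUVEC system, biomarker ELISA was performed after 24 h chemical exposure. Parallel SRB staining (TCA fixation, 560 nm) tracked cytotoxicity; DMSO served as baseline.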

Read-out in assay [20]: Human Leukocyte Antigen - DR isotype (HLADR), HLA-DRA (gene 3122)
Briefly: BSK_BE3C_HLADR: BioMAP Diversity Plus: BE3C Assay for Human Leukocyte Antigen - DR isotype (HLADR) Biomarker Activity (AID 2283032). Conditions: primary human bronchial epithelial cells; actives raise or lower the signal. An outline of the steps: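 Cell-surface HLA-DR ELISA readout at 24 h after dosing in the BE3C primary human lung bronchial epithelial system; gain or loss of signal against DMSO, with parallel sulforhodamine B staining of total protein for overt cytotoxicity.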

Chain of human Retinoid X Receptor beta (RXRb), RXRB (gene 6257) (P28702 whole entry, looked up, the tested form may be a part): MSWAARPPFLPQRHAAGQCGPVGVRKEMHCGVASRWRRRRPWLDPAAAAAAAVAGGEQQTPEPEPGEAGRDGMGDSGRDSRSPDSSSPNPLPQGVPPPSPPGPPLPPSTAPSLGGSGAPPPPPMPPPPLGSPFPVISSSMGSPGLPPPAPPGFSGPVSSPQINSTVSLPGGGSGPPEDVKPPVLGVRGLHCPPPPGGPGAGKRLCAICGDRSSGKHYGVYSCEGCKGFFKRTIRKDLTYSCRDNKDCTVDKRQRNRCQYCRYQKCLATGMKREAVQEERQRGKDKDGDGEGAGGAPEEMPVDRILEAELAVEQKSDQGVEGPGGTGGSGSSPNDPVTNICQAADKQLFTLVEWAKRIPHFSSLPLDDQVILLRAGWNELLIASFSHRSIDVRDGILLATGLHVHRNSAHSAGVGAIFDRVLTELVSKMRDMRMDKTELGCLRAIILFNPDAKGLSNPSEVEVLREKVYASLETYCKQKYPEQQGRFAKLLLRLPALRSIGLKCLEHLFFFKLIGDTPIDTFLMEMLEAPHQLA
Chain of human Vitamin D Receptor (VDR), VDR (gene 7421) (P11473 whole entry, looked up): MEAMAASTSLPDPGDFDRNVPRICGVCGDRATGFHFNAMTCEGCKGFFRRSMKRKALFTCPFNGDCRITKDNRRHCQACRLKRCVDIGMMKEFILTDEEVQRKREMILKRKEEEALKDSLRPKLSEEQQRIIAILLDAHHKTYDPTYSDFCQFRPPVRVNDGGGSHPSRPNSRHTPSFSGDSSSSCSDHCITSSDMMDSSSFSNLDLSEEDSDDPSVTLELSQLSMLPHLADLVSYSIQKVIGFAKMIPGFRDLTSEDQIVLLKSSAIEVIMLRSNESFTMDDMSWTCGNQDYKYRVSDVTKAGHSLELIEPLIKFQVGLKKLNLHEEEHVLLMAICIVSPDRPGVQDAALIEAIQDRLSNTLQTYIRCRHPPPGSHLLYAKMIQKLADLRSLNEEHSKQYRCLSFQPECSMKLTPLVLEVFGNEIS
Chain of human Thyroid Receptor alpha (THRa1), THRA (gene 7067) (P10827 whole entry, looked up, the tested form may be a part): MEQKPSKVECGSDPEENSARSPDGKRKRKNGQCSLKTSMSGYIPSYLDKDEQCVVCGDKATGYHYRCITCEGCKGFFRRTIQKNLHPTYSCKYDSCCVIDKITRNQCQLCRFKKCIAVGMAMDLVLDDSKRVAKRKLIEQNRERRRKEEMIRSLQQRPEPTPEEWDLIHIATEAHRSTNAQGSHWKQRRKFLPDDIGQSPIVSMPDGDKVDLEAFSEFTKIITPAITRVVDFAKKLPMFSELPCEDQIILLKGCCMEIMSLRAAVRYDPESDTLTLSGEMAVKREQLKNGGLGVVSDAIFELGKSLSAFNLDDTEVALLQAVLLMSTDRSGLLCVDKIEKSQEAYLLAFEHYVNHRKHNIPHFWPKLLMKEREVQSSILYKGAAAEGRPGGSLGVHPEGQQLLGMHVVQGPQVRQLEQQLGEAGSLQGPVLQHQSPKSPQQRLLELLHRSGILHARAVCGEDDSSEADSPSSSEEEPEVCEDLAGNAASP
Chain of E-selectin (Homo sapiens) (P16581 whole entry, looked up): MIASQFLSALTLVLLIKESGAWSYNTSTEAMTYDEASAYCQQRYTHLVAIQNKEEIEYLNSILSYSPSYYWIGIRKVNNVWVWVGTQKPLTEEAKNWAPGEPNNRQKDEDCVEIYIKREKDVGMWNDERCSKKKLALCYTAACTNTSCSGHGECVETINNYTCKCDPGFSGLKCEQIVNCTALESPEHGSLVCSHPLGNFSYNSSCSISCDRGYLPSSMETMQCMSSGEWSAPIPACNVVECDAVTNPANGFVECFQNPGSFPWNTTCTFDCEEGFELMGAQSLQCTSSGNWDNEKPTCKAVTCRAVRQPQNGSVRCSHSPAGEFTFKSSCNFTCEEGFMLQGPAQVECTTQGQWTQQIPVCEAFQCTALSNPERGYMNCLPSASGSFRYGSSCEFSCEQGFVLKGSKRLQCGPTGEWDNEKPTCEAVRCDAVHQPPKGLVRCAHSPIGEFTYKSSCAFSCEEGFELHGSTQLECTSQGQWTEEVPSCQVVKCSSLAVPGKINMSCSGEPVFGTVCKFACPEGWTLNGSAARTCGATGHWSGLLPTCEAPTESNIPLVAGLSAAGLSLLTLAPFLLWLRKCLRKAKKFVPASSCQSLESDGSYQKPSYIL

In the case of `Cc1cc(=O)[nH]o1`, the call in assay [1] was inactive.

Regarding `ClC1=C(Cl)[C@]2(Cl)[C@@H]3[C@@H](Cl)[C@@H](Cl)C[C@@H]3[C@@]1(Cl)C2(Cl)Cl`, the result in [1] was inactive.

As to `O=[N+]([O-])c1c(Cl)c(Cl)cc(Cl)c1Cl`, the half-maximal activity concentration (AC50) in assay [1] was 32.9 µM (active). Besides, the outcome in [2] was inactive.

As to `O=[N+]([O-])c1ccc2c3c(cccc13)CC2`, the half-maximal activity concentration (AC50) was 27.5 µM (active) in [1], 13.7 µM (active) in [7], 20 µM (active) in [11] and 8.8 µM (active) in assay [13]. Further, the call in assay [2], in [3], in assay [4], in [5], in assay [6] and in [8] was inactive. In addition, the outcome in assay [9], in assay [10], in assay [12], in [14], in [15] and in [16] was inactive. Also, the outcome in [17], in [18], in assay [19] and in [20] was inactive.

With `O=C1C2(Cl)C3(Cl)C4(Cl)C(Cl)(Cl)C5(Cl)C3(Cl)C1(Cl)C5(Cl)C24Cl` (centres undefined), the AC50 in [1] was 2.67 µM (active) and 7.57 µM (active); in assay [2], 4.37 µM (active) and 56.4 µM (active); in [3] it was 11.7 µM (active); in assay [4], 9.67 µM (active); in assay [5], 9.53 µM (active); in [6] it was 8.77 µM (active). For the same compound, the AC50 was 8.22 µM (active) in assay [7]; 22.3 µM (active) in [8]; 11.4 µM (active) in [9]; 5.96 µM (active) in [11]; 10.4 µM (active) in assay [12]; 5.21 µM (active) in assay [13]. Besides, the AC50 in assay [14] was 10.9 µM (active); in assay [15], 6.58 µM (active); in assay [16], 5.75 µM (active); in [18], 9.73 µM (active); in assay [19], 5.18 µM (active); in [20], 7.65 µM (active). Also, the compound was classed as inactive in [1], in assay [2] and in [10].

With `O=C(O)C(F)(F)C(F)(F)C(F)(F)C(F)(F)C(F)(F)C(F)(F)C(F)(F)C(F)(F)C(F)(F)C(F)(F)F`, the concentration at half-maximal activity (AC50) in [1] was 13.5 µM (active); in assay [3], 30.5 µM (active); in [4], 25.3 µM (active) and 5.25 µM (active) and 5.23 µM (active); in [5] it was 30.7 µM (active); in assay [6] it was 32.3 µM (active); in assay [7], 29.7 µM (active). Further, the concentration at half-maximal activity (AC50) is 29 µM (active) in assay [8]; 35.3 µM (active) in assay [9]; 29.4 µM (active) in [11]; 29.3 µM (active) and 5.53 µM (active) and 5.54 µM (active) in assay [12]; 37.8 µM (active) in [13]; 31 µM (active) in assay [14]. For the same compound, the AC50 in assay [15] is 31.8 µM (active); in [16], 25.5 µM (active) and 2.72 µM (active) and 4.77 µM (active); in assay [18], 32.1 µM (active); in [20], 9.29 µM (active) and 4.71 µM (active) and 4.92 µM (active). Further, the outcome in [1], in [2], in assay [3], in [5], in assay [6] and in assay [7] was inactive. Also, the outcome in assay [8], in assay [9], in [10], in assay [11], in assay [14] and in assay [15] was inactive. Further, the outcome in [18] and in assay [19] was inactive.

In the case of `NC(=O)O`, the result in [1], in [2], in [3], in assay [4], in [5] and in assay [6] was inactive. The outcome in assay [7], in assay [8], in assay [9], in assay [10], in assay [11] and in assay [12] was inactive. The result in [13], in assay [14], in [15], in [16], in [18] and in assay [19] was inactive. Moreover, the outcome in [20] was inactive.
